Test results reported in PubChem BioAssay (EPA / NIEHS).
Calls of active or inactive are those of the source. How the source made its calls: active means hit-call score of the fitted dose curve at least 0.9, where 1 is the maximum; inactive means score below 0.9.

Tests used:
[1] = read-out: Macrophage colony-stimulating factor (MCSF), CSF1 (gene 1435); assay: BSK_hDFCGF_MCSF: BioMAP Diversity Plus: hDFCGF Assay for Macrophage colony-stimulating factor (MCSF) Biomarker Activity (AID 2283060); details: primary human foreskin fibroblasts; actives raise or lower the signal
How it was run: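 fibroblasts (human foreskin, primary), 24 h post-dose; M-CSF by ELISA; bidirectional fit, DMSO = baseline.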

[2] = BSK_hDFCGF_SRB: Viability Assessment in the BioMAP Diversity Plus: hDFCGF Assay (AID 2283061); details: primary human foreskin fibroblasts;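 further: cells exposed to compound for 24 h before the read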
How it was run: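 SRB-based viability read on primary human skin fibroblasts at 24 h: TCA fixation, 0.1% dye, 560 nm. Gain or loss of signal is fitted against the DMSO negative control.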

[3] = read-out: TIMP metallopeptidase inhibitor 1 (TIMP1), TIMP1 (gene 7076); assay: BSK_hDFCGF_TIMP1: BioMAP Diversity Plus: hDFCGF Assay for TIMP metallopeptidase inhibitor 1 (TIMP1) Biomarker Activity (AID 2283062); details: primary human foreskin fibroblasts; actives raise or lower the signal
How it was run: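 Bidirectional curve fitting against DMSO baseline yielded this endpoint, based on ELISA detection of TIMP-1 in primary human foreskin fibroblasts exposed to compound for 24 h.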

[4] = read-out: Monokine induced gamma interferon (MIG), CXCL9 (gene 4283); assay: BSK_hDFCGF_MIG: BioMAP Diversity Plus: hDFCGF Assay for Monokine induced gamma interferon (MIG) Biomarker Activity (AID 2283063); details: primary human foreskin fibroblasts; actives raise or lower the signal
How it was run: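 Endpoint derived by bidirectional fitting relative to DMSO; MIG quantified via ELISA in primary human foreskin fibroblasts harvested 24 h after dosing.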

[5] = read-out: Matrix Metallopeptidase 1 (MMP1), MMP1 (gene 4312); assay: BSK_hDFCGF_MMP1: BioMAP Diversity Plus: hDFCGF Assay for Matrix Metallopeptidase 1 (MMP1) Biomarker Activity (AID 2283064); details: primary human foreskin fibroblasts; actives raise or lower the signal
How it was run: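 Primary human foreskin fibroblasts exposed to chemicals for 24 h; MMP1 measured by ELISA. Cytotoxicity tracked by SRB staining in parallel cultures; bidirectional fit relative to DMSO.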

[6] = read-out: Vascular cell adhesion molecule 1 (VCAM1), VCAM1 (gene 7412); assay: BSK_hDFCGF_VCAM1: BioMAP Diversity Plus: hDFCGF Assay for Vascular cell adhesion molecule 1 (VCAM1) Biomarker Activity (AID 2283065); details: primary human foreskin fibroblasts; actives raise or lower the signal
How it was run: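 Measured after 24 h chemical treatment of primary human skin fibroblasts, VCAM-1 was detected by ELISA and concentration-response analysed in both directions versus DMSO vehicle.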

[7] = read-out: Plasminogen activator inhibitor-1 (PAI1), SERPINE1 (gene 5054); assay: BSK_hDFCGF_PAI1: BioMAP Diversity Plus: hDFCGF Assay for Plasminogen activator inhibitor-1 (PAI1) Biomarker Activity (AID 2283066); details: primary human foreskin fibroblasts; actives raise or lower the signal
How it was run: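 Human foreskin fibroblast primary cells, 24 h chemical exposure; PAI-1 measured by ELISA. Bidirectional fitting relative to DMSO; parallel cultures stained with SRB for total protein to flag overt cytotoxicity.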

[8] = read-out: Intercellular Adhesion Molecule 1 (ICAM1), ICAM1 (gene 3383); assay: BSK_KF3CT_ICAM1: BioMAP Diversity Plus: KF3CT Assay for Intercellular Adhesion Molecule 1 (ICAM1) Biomarker Activity (AID 2283067); details: primary human keratinocytes with fibroblasts; actives raise or lower the signal
How it was run: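 Bidirectional curve fitting against a DMSO baseline was applied to ICAM-1 ELISA signal from primary human skin co-cultures harvested 24 h after treatment, with SRB staining of parallel wells for overt cytotoxicity.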

[9] = read-out: Interferon-gamma inducible Protein 10 (IP10), CXCL10 (gene 3627); assay: BSK_KF3CT_IP10: BioMAP Diversity Plus: KF3CT Assay for Interferon-gamma inducible Protein 10 (IP10) Biomarker Activity (AID 2283068); details: primary human keratinocytes with fibroblasts; actives raise or lower the signal
How it was run: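 In a primary skin co-culture of keratinocytes and fibroblasts, IP-10 is quantified by ELISA at 24 h after dosing. SRB staining of parallel wells monitors overt toxicity. Curves are fitted both directions against DMSO.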

[10] = BSK_KF3CT_SRB: Viability Assessment in the BioMAP Diversity Plus: KF3CT Assay (AID 2283069); details: primary human keratinocytes with fibroblasts;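 further: total protein by sulforhodamine B staining as a cytotoxicity measure; read 24 h after compound addition; fitted for both signal gain and loss against DMSO baseline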
How it was run: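 Human keratinocyte and foreskin fibroblast co-culture exposed to chemical for 24 h. Total protein measured in parallel cultures by 0.1% sulforhodamine B staining after 10% TCA fixation, read at 560 nm; bidirectional fit relative to DMSO.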

[11] = read-out: Interleukin-1 alpha (IL1a), IL1A (gene 3552); assay: BSK_KF3CT_IL1a: BioMAP Diversity Plus: KF3CT Assay for Interleukin-1 alpha (IL1a) Biomarker Activity (AID 2283070); details: primary human keratinocytes with fibroblasts; actives raise or lower the signal
How it was run: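 Primary human keratinocyte plus foreskin fibroblast co-culture, dosed and measured at 24 h in 96-well plates. IL-1a level quantified by ELISA; bidirectional fit relative to DMSO.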

[12] = read-out: TIMP metallopeptidase inhibitor 2 (TIMP2), TIMP2 (gene 7077); assay: BSK_KF3CT_TIMP2: BioMAP Diversity Plus: KF3CT Assay for TIMP metallopeptidase inhibitor 2 (TIMP2) Biomarker Activity (AID 2283071); details: primary human keratinocytes with fibroblasts; actives raise or lower the signal
How it was run: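 Co-culture of human primary keratinocytes and foreskin fibroblasts, measured 24 h after chemical dosing. TIMP-2 quantified by ELISA and fitted in both directions relative to DMSO. Cytotoxicity checked in parallel cultures by SRB total-protein staining.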

[13] = read-out: C-C motif chemokine 2 (Homo sapiens) (UniProt P13500); assay: BSK_KF3CT_MCP1: BioMAP Diversity Plus: KF3CT Assay for Monocyte Chemoattractant Protein 1 (MCP1/CCL2) Biomarker Activity (AID 2283073); details: primary human keratinocytes with fibroblasts; actives raise or lower the signal
How it was run: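 Biomarker MCP-1 is measured by ELISA in primary human keratinocytes co-cultured with foreskin fibroblasts, 24 h after chemical treatment; DMSO serves as the negative control and activity baseline.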

[14] = read-out: Matrix Metallopeptidase 9 (MMP9), MMP9 (gene 4318); assay: BSK_KF3CT_MMP9: BioMAP Diversity Plus: KF3CT Assay for Matrix Metallopeptidase 9 (MMP9) Biomarker Activity (AID 2283074); details: primary human keratinocytes with fibroblasts; actives raise or lower the signal
How it was run: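 Human keratinocyte and foreskin fibroblast co-culture exposed to chemicals for 24 h; MMP9 biomarker measured by ELISA, bidirectional fitting relative to DMSO; cytotoxicity tracked by SRB total protein staining in parallel cultures.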

[15] = read-out: urokinase plasminogen activator (uPA), PLAU (gene 5328); assay: BSK_KF3CT_uPA: BioMAP Diversity Plus: KF3CT Assay for urokinase plasminogen activator (uPA) Biomarker Activity (AID 2283075); details: primary human keratinocytes with fibroblasts; actives raise or lower the signal
How it was run: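 Primary human keratinocyte/foreskin fibroblast co-culture exposed to chemical; uPA measured by ELISA at 24 h. Bidirectional fit versus DMSO, with parallel SRB total-protein staining for cytotoxicity.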

CD40, CD40 (gene 958) = assay: BSK_LPS_CD40: BioMAP Diversity Plus: LPS Assay for CD40 Biomarker Activity (AID 2283076); details: primary human HUVEC with PBMC; actives raise or lower the signal
How it was run: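 Using a multiplexed primary human co-culture (umbilical vein endothelium plus PBMC), CD40 was read by ELISA 24 h after dosing, with cytotoxicity tracked by sulforhodamine B staining of parallel cultures and activity fitted bidirectionally versus DMSO.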

[16] = read-out: E-selectin (Homo sapiens) (UniProt P16581); assay: BSK_LPS_Eselectin: BioMAP Diversity Plus: LPS Assay for Eselectin Biomarker Activity (AID 2283077); details: primary human HUVEC with PBMC; actives raise or lower the signal
How it was run: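 Dose chemical onto LPS-driven HUVEC/PBMC co-culture; after 24 h, run ELISA for E-selectin; fit up- and down-going responses relative to DMSO control.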

[17] = read-out: Interleukin-8 (IL8), CXCL8 (gene 3576); assay: BSK_LPS_IL8: BioMAP Diversity Plus: LPS Assay for Interleukin-8 (IL8) Biomarker Activity (AID 2283078); details: primary human HUVEC with PBMC; actives raise or lower the signal
How it was run: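 In this LPS system, chemical-treated human umbilical vein endothelium/PBMC co-cultures were harvested at 24 h for IL-8 ELISA.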

Measured: outcome

E-selectin (Homo sapiens), sequence (P16581 whole entry, looked up): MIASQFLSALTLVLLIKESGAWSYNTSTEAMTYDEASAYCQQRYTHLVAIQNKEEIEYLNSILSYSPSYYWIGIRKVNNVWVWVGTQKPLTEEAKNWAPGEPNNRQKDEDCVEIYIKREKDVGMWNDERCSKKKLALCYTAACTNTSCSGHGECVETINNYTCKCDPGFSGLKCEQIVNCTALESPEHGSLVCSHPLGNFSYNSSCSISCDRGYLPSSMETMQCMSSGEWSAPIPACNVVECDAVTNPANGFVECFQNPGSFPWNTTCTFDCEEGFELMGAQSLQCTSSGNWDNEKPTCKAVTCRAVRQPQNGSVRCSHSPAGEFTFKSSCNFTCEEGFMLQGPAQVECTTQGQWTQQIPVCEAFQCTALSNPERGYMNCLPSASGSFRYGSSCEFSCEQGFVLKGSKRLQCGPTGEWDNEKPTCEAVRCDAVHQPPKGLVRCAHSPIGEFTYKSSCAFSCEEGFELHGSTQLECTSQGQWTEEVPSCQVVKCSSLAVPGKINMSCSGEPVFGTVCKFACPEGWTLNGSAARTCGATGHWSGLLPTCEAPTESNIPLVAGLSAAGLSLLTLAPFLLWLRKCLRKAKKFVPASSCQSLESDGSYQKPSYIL

C[C@]12CCC(=O)C=C1CC[C@@H]1[C@@H]2CC[C@@]2(C)[C@H]1CC[C@]2(C)O
inactive: all assays above
